# Data as given in PubChem BioAssay.
# The source made the active and inactive calls.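 How the source made its calls, unless noted: active means fluorescence slope after compound addition differing from the mean of all screened samples at 99.7% confidence, in either direction; inactive means the rest.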
# Molecular target: Alpha-2C adrenergic receptor (Homo sapiens) (UniProt P18825)
# Test: modulators of alpha2C/GIRK thallium flux, primary screen, cell-based, HEK293 alpha2C/GIRK1/2 (AID 624);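 further: slope of fluorescence ratio to pre-addition baseline per second over 15 to 24 s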
# Conditions: thallium flux BTC fluorescence, at 10 µM, actives lie on both sides
# Sequence of Alpha-2C adrenergic receptor (Homo sapiens) (P18825 whole entry, looked up): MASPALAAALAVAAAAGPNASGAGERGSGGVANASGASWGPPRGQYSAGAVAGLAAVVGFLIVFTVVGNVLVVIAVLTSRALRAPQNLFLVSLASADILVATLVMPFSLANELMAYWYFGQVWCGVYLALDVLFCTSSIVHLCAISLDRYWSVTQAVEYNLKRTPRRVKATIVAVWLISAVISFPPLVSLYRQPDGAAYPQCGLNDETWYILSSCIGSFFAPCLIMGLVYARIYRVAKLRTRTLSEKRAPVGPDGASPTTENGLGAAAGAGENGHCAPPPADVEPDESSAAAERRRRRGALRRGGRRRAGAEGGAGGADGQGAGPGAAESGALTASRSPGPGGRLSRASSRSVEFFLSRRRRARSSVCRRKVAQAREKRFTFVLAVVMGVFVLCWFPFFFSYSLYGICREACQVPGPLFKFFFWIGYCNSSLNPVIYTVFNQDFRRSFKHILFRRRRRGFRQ
row,Structure (SMILES),slope
1,Cc1nc2c(-c3ccc(F)cc3)c(C)nn2c(C)c1CCC(=O)NC(C)CCc1ccco1 (stereo not drawn),0.00479 (inactive)
2,CCOC(=O)N1CCC(NC(=O)CSCc2nc(-c3cccc(OC)c3)oc2C)CC1,0.00445 (inactive)
3,Cn1c(=O)[nH]c(=O)c2c1nc(NC1CCCCC1)n2CC(=O)NC1CCCCC1,0.00653 (inactive)
4,O=S(=O)(Nc1ccc(Cc2ccncc2)cc1)N1CCCC1,0.00557 (inactive)
5,CCOc1ccc2nc(NC(=O)CSc3nnnn3C3CCCCC3)sc2c1,0.00315 (inactive)
6,COc1ccccc1OCCCCNCCO,0.00597 (inactive)
7,Cc1cccc(-n2ncc3c(NCCCO)ncnc32)c1,0.00564 (inactive)
8,COc1cc(NC(=O)Nc2cccc(Cl)c2)c(OC)cc1NC(=O)CN1CCCCC1,0.00392 (inactive)
9,CCOC(=O)N1CCN(C(=O)c2n[nH]c(=O)c3ccccc23)CC1,0.00361 (inactive)
10,C=CCN1C(=O)C2(C(C#N)=C(N)Oc3n[nH]c(CCC)c32)c2ccccc21 (stereo not drawn),0.00735 (inactive)
11,CCOc1ccc2[nH]c(=O)c(C(c3nnnn3CC3CCCO3)N3CCc4ccccc4C3)cc2c1 (stereo not drawn),0.00562 (inactive)
12,Cn1c(Cc2ccccc2)nnc1SCC(=O)N1CCOCC1,0.00541 (inactive)
13,CC1=C(C(=O)OC2CCCCC2)C(c2ccc(C)o2)C2=C(CC(C)(C)CC2=O)N1 (stereo not drawn),0.0052 (inactive)
14,O=S(=O)(NC1CCCCC1NS(=O)(=O)c1ccc(F)cc1)c1ccc(F)cc1 (stereo not drawn),0.00507 (inactive)
15,CCOC(=O)c1ccc(NC(=O)Cn2cc3c(n2)CCC(C)C3)cc1 (stereo not drawn),0.00553 (inactive)
16,O=C(O)C1CC(=O)N(CCOc2ccccc2)C1 (stereo not drawn),0.00593 (inactive)
17,COC(=O)c1ccc(NC(=O)C(C)N2C(=O)c3ccccc3C2=O)cc1 (stereo not drawn),0.0058 (inactive)
18,COc1ccc(N2CCN(C(=O)COc3ccc4ccccc4c3)CC2)cc1,0.00617 (inactive)
19,Cn1cc(CN2CCc3ccccc3C2)c2ccccc21,0.00535 (inactive)
20,COC(=O)c1cn(NC(=O)c2cccnc2)c(=O)c2ccccc12,0.00509 (inactive)

row,Structure (SMILES),slope
1,Cn1c(C(=O)NCCCN2CCCCCC2)cc2c(=O)n(C)c3ccccc3c21,0.00675 (inactive)
2,O=C(Nc1nccs1)c1ccc(COc2ccccc2Br)o1,0.00542 (inactive)
3,CC(C)Cn1c(CN(Cc2ccccc2)Cc2ccccc2)nc2c1c(=O)n(C)c(=O)n2C,0.00724 (inactive)
4,Cc1ccc(CCNC(=O)CC2Oc3ccc(C)cc3NC2=O)cc1 (stereo not drawn),0.00676 (inactive)
5,COc1cc2c(=O)n(Cc3ccccc3)c(=O)n(CC(=O)NCc3ccco3)c2cc1OC,0.0075 (inactive)
6,O=C(Nc1ccc(Cl)cn1)c1cccnc1,0.00527 (inactive)
7,CCSc1nc2ccccc2n1CC(N)=O,0.00599 (inactive)
8,CC1(c2ccc(Cl)cc2)NC(=O)N(CC(=O)NC(=O)NCc2ccco2)C1=O (stereo not drawn),0.00253 (inactive)
9,O=C(Nn1cnnc1)C1Cc2ccccc2CN1S(=O)(=O)c1ccc(F)cc1 (stereo not drawn),0.00658 (inactive)
10,Cc1cc(NCCN2CCCCC2)n2c(nc3ccccc32)c1C#N,0.0039 (inactive)
11,CCCSc1nnc(-c2ccccc2NC(=O)CC)c(=O)[nH]1,0.00431 (inactive)
12,O=C(NCc1ccco1)c1ccc2c(=O)n(CC3CCCO3)c(=S)[nH]c2c1 (stereo not drawn),0.00599 (inactive)
13,C[C@@H]1C[C@H](O)c2cc(Cl)ccc2N1,0.0061 (inactive)
14,COc1cccc(NC(=O)COC(=O)c2cccnc2)c1,0.0053 (inactive)
15,NC(=O)CCS(=O)(=O)CCN1CCCCC1,0.0056 (inactive)
16,Cn1c(=O)n(CCN2CCOCC2)c(=O)c2c1nc1n2CCN1c1ccccc1,0.00592 (inactive)
17,COC(=O)CSc1nnc(-c2cccs2)n1-c1ccc(Cl)cc1,0.00413 (inactive)
18,COc1ccc(NC(=O)C(C)Oc2ccc(/C(C)=N\O)cc2)cc1 (stereo not drawn),0.00609 (inactive)
19,CCOC(=O)c1ccccc1NC(=O)c1cccnc1,0.00744 (inactive)

# System: not listed separately
# Test: inhibitors of Sendai virus-induced IRF3 signaling, primary screen, TLR/RLR signaling modifier project, cell-based, Sendai virus stimulus, luciferase, 10K MLSCN set (AID 602276;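 active means inhibition at or above 50% at 10 µM; inactive means inhibition below 50%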;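 further: firefly luciferase from ISG56 promoter only with Renilla not read in this screen; 0% = Sendai virus plus DMSO and 100% = medium plus DMSO without virus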)
# Conditions: HEK293 RL24 IRF3 luciferase reporter, at 10 µM, hits give high values
row,Structure (SMILES),inhibition
1,Cc1nc2c(-c3ccc(F)cc3)c(C)nn2c(C)c1CCC(=O)NC(C)CCc1ccco1 (stereo not drawn),4.5% (inactive)
2,CCOC(=O)N1CCC(NC(=O)CSCc2nc(-c3cccc(OC)c3)oc2C)CC1,9% (inactive)
3,Cn1c(=O)[nH]c(=O)c2c1nc(NC1CCCCC1)n2CC(=O)NC1CCCCC1,18.1% (inactive)
4,O=S(=O)(Nc1ccc(Cc2ccncc2)cc1)N1CCCC1,1.91% (inactive)
5,CCOc1ccc2nc(NC(=O)CSc3nnnn3C3CCCCC3)sc2c1,-4.95% (inactive)
6,COc1ccccc1OCCCCNCCO,1.66% (inactive)
7,Cc1cccc(-n2ncc3c(NCCCO)ncnc32)c1,-58.8% (inactive)
8,COc1cc(NC(=O)Nc2cccc(Cl)c2)c(OC)cc1NC(=O)CN1CCCCC1,14.5% (inactive)
9,CCOC(=O)N1CCN(C(=O)c2n[nH]c(=O)c3ccccc23)CC1,-11.6% (inactive)
10,C=CCN1C(=O)C2(C(C#N)=C(N)Oc3n[nH]c(CCC)c32)c2ccccc21 (stereo not drawn),11.3% (inactive)
11,CCOc1ccc2[nH]c(=O)c(C(c3nnnn3CC3CCCO3)N3CCc4ccccc4C3)cc2c1 (stereo not drawn),20.7% (inactive)
12,Cn1c(Cc2ccccc2)nnc1SCC(=O)N1CCOCC1,10.3% (inactive)
13,CC1=C(C(=O)OC2CCCCC2)C(c2ccc(C)o2)C2=C(CC(C)(C)CC2=O)N1 (stereo not drawn),7.33% (inactive)
14,O=S(=O)(NC1CCCCC1NS(=O)(=O)c1ccc(F)cc1)c1ccc(F)cc1 (stereo not drawn),21.4% (inactive)
15,CCOC(=O)c1ccc(NC(=O)Cn2cc3c(n2)CCC(C)C3)cc1 (stereo not drawn),12.5% (inactive)
16,O=C(O)C1CC(=O)N(CCOc2ccccc2)C1 (stereo not drawn),0.323% (inactive)
17,COC(=O)c1ccc(NC(=O)C(C)N2C(=O)c3ccccc3C2=O)cc1 (stereo not drawn),-2.42% (inactive)
18,COc1ccc(N2CCN(C(=O)COc3ccc4ccccc4c3)CC2)cc1,4.32% (inactive)
19,Cn1cc(CN2CCc3ccccc3C2)c2ccccc21,20.8% (inactive)
20,COC(=O)c1cn(NC(=O)c2cccnc2)c(=O)c2ccccc12,10.1% (inactive)

row,Structure (SMILES),inhibition
1,Cn1c(C(=O)NCCCN2CCCCCC2)cc2c(=O)n(C)c3ccccc3c21,72.2% (active)
2,O=C(Nc1nccs1)c1ccc(COc2ccccc2Br)o1,21.2% (inactive)
3,CC(C)Cn1c(CN(Cc2ccccc2)Cc2ccccc2)nc2c1c(=O)n(C)c(=O)n2C,9.97% (inactive)
4,Cc1ccc(CCNC(=O)CC2Oc3ccc(C)cc3NC2=O)cc1 (stereo not drawn),-18.4% (inactive)
5,COc1cc2c(=O)n(Cc3ccccc3)c(=O)n(CC(=O)NCc3ccco3)c2cc1OC,23.8% (inactive)
6,O=C(Nc1ccc(Cl)cn1)c1cccnc1,-14% (inactive)
7,CCSc1nc2ccccc2n1CC(N)=O,14.3% (inactive)
8,CC1(c2ccc(Cl)cc2)NC(=O)N(CC(=O)NC(=O)NCc2ccco2)C1=O (stereo not drawn),14.9% (inactive)
9,O=C(Nn1cnnc1)C1Cc2ccccc2CN1S(=O)(=O)c1ccc(F)cc1 (stereo not drawn),14.1% (inactive)
10,Cc1cc(NCCN2CCCCC2)n2c(nc3ccccc32)c1C#N,10.4% (inactive)
11,CCCSc1nnc(-c2ccccc2NC(=O)CC)c(=O)[nH]1,4.4% (inactive)
12,O=C(NCc1ccco1)c1ccc2c(=O)n(CC3CCCO3)c(=S)[nH]c2c1 (stereo not drawn),9.53% (inactive)
13,C[C@@H]1C[C@H](O)c2cc(Cl)ccc2N1,11% (inactive)
14,COc1cccc(NC(=O)COC(=O)c2cccnc2)c1,20.2% (inactive)
15,NC(=O)CCS(=O)(=O)CCN1CCCCC1,19.5% (inactive)
16,Cn1c(=O)n(CCN2CCOCC2)c(=O)c2c1nc1n2CCN1c1ccccc1,-6.67% (inactive)
17,COC(=O)CSc1nnc(-c2cccs2)n1-c1ccc(Cl)cc1,17% (inactive)
18,COc1ccc(NC(=O)C(C)Oc2ccc(/C(C)=N\O)cc2)cc1 (stereo not drawn),14.5% (inactive)
19,CCOC(=O)c1ccccc1NC(=O)c1cccnc1,-0.374% (inactive)
